Some test systems named below: SR leukemia; RPMI-8226 leukemia; OVCAR-8 ovarian; OVCAR-5 ovarian; OVCAR-4 ovarian; SK-OV-3 ovarian; IGROV1 ovarian; OVCAR-3 ovarian; HS 578T breast; NCI/ADR-RES ovarian; T-47D breast; BT-549 breast; MDA-MB-435 melanoma; SW-620 colon; MCF7 breast; HCT-116 colon; HCC-2998 colon; KM12 colon.
What all share (assay): NCI-60 one-dose screen, 48 h (100 = growth as untreated, 0 = no growth, -100 = all killed)
Holding throughout (details): 10 µM

Drawing on PubChem BioAssay (NCI), this text covers growth for nine compounds.

Molecules are shown by their SMILES. This is part of a sample that, as a whole, favours compounds with a hit. Of some 83,000 tested, about 20% had one in any assay.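 Single-dose data. Exposure time 48 hours. Values below 10 considered active.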 Unmarked numbers belong to inactive results. Active and inactive are the calls of the source.

With `C=C[C@]1(C)C=C2C(=O)[C@@]3(O)OC(=O)[C@@]4(CCCC(C)(C)[C@H]34)[C@@]2(O)CC1`, the growth is -11% (active) in the assay with SR leukemia; -25.4% (active) in the assay with RPMI-8226 leukemia; -56.8% (active) in the assay on OVCAR-8 ovarian; -71.7% (active) in the assay on OVCAR-5 ovarian; -74.4% (active) in the assay with OVCAR-4 ovarian; 38.4% in the assay on SK-OV-3 ovarian. The growth with IGROV1 ovarian was -92.8% (active); in the assay on OVCAR-3 ovarian, -90.4% (active); with HS 578T breast, 0.722% (active); in the assay on NCI/ADR-RES ovarian it was -6.84% (active); with T-47D breast, -52.8% (active); in the assay on BT-549 breast it was -93.7% (active). For the same compound, the growth in the assay with MDA-MB-435 melanoma is -90.6% (active); with SW-620 colon, -42% (active); in the assay with MCF7 breast, 0.55% (active); in the assay with HCT-116 colon it was -93.4% (active); with HCC-2998 colon it was -91.3% (active); in the assay on KM12 colon, 8.33% (active).
Consider `COc1cccc(C(=O)NNc2nc(N3CCN(C4CCCCC4)CC3)nc(N3CCN(C(c4ccccc4)c4ccccc4)CC3)n2)c1`, for which the growth in the assay on SR leukemia was -16.1% (active); in the assay with RPMI-8226 leukemia, -11.5% (active); in the assay on OVCAR-8 ovarian it was 30.1%; in the assay on OVCAR-5 ovarian, 94.3%; in the assay with OVCAR-4 ovarian, 24.2%; in the assay on SK-OV-3 ovarian, 52.2%. Besides, the growth is 37.6% in the assay on IGROV1 ovarian; 32.2% in the assay with OVCAR-3 ovarian; 74.2% in the assay with HS 578T breast; 31.1% in the assay with NCI/ADR-RES ovarian; 29% with T-47D breast; 55.5% in the assay with BT-549 breast. For the same compound, the growth in the assay with MDA-MB-435 melanoma was 35%; in the assay on SW-620 colon, 39%; with MCF7 breast, 11.2%; in the assay on HCT-116 colon it was 19%; in the assay on HCC-2998 colon it was 42%; in the assay on KM12 colon, 23.6%.
On to `C[C@@H]1N=C(c2ccc(Br)cc2)Nc2nc3ccccn3c2C1=O`, for which the growth in the assay on SR leukemia is 30%; with RPMI-8226 leukemia, 94%; in the assay on OVCAR-8 ovarian it was 72.5%; in the assay on OVCAR-5 ovarian it was 82.4%; in the assay with OVCAR-4 ovarian, 77.5%; in the assay on SK-OV-3 ovarian, 72%. Besides, the growth was 43.1% in the assay with IGROV1 ovarian; 17.3% in the assay with OVCAR-3 ovarian; 71.3% with HS 578T breast; 39.4% in the assay on NCI/ADR-RES ovarian; 67.2% in the assay with T-47D breast; 49.3% with BT-549 breast. Moreover, the growth in the assay with MDA-MB-435 melanoma was -13% (active); in the assay on SW-620 colon, 38%; with MCF7 breast, 20.9%; in the assay with HCT-116 colon it was 29.2%; with HCC-2998 colon, 69%; with KM12 colon, 29.6%.
For `C[C@]12CC[C@H]3[C@@H](CC=C4C[C@@H](O)CC[C@@]43C)[C@@H]1CC[C@@H]2C(=O)C/C=N/O`, the growth in the assay on SR leukemia was 91.6%; with RPMI-8226 leukemia, 59.6%; in the assay with OVCAR-8 ovarian, 91.9%; with OVCAR-5 ovarian, 106%; in the assay on OVCAR-4 ovarian it was 83.6%; with SK-OV-3 ovarian it was 97.1%. In addition, the growth in the assay with IGROV1 ovarian is 76.7%; with OVCAR-3 ovarian, 89.8%; with HS 578T breast, 92.5%; in the assay on NCI/ADR-RES ovarian it was 84.4%; with T-47D breast, 77.2%; in the assay on BT-549 breast, 90.2%. Besides, the growth was 97.1% in the assay with MDA-MB-435 melanoma; 102% with SW-620 colon; 95.6% in the assay with MCF7 breast; 79.1% in the assay on HCT-116 colon; 94.1% in the assay on HCC-2998 colon; 96.6% in the assay with KM12 colon.
On to `CCCCCCCCCCCC(c1ccccc1)N(C)C` (stereo not drawn), for which the growth in the assay with SR leukemia was 77%; in the assay on RPMI-8226 leukemia, 83.5%; in the assay on OVCAR-8 ovarian, 97.7%; in the assay on OVCAR-5 ovarian it was 99.2%; in the assay on OVCAR-4 ovarian, 84.7%; with SK-OV-3 ovarian it was 108%. The growth in the assay on IGROV1 ovarian was 96.1%; in the assay on OVCAR-3 ovarian, 106%; with HS 578T breast, 93.3%; with NCI/ADR-RES ovarian, 96.1%; with T-47D breast, 99.7%; in the assay on BT-549 breast, 101%. Besides, the growth in the assay with MDA-MB-435 melanoma was 102%; with SW-620 colon, 95.4%; in the assay on MCF7 breast, 91.3%; in the assay with HCT-116 colon, 94.4%; in the assay with KM12 colon, 104%.
As for `CCc1cc2n(n1)-c1ncc(C(=O)OC)cc1Oc1ccccc1-2`, the growth with SR leukemia was 93.9%; in the assay with RPMI-8226 leukemia it was 93.3%; in the assay with OVCAR-8 ovarian it was 97.8%; with OVCAR-5 ovarian it was 105%; with OVCAR-4 ovarian, 100%; with SK-OV-3 ovarian, 102%. Further, the growth in the assay with IGROV1 ovarian is 97%; with OVCAR-3 ovarian, 106%; in the assay with HS 578T breast, 97%; in the assay on NCI/ADR-RES ovarian it was 103%; with T-47D breast it was 75.8%; in the assay with BT-549 breast, 111%. Moreover, the growth in the assay with MDA-MB-435 melanoma was 103%; in the assay with SW-620 colon, 106%; with MCF7 breast, 97.4%; in the assay on HCT-116 colon it was 90.5%; with KM12 colon, 102%.
Take `COc1cc(C2C(C#N)=C(c3c[nH]c4ccccc34)Nc3nc(N)[nH]c(=O)c32)cc(OC)c1OC` (stereo not drawn): the growth in the assay on SR leukemia was 78.7%; in the assay on RPMI-8226 leukemia, 98.2%; in the assay with OVCAR-8 ovarian it was 99.1%; with OVCAR-5 ovarian, 96.8%; in the assay with OVCAR-4 ovarian, 75.2%; in the assay on SK-OV-3 ovarian, 80.6%. Further, the growth in the assay with IGROV1 ovarian is 80.3%; in the assay on OVCAR-3 ovarian, 21%; with HS 578T breast, 96%; with NCI/ADR-RES ovarian it was 100%; in the assay with T-47D breast, 36.2%; in the assay with BT-549 breast, 51.6%. The growth was 38.1% with MDA-MB-435 melanoma; 86.9% in the assay with SW-620 colon; 42.2% with MCF7 breast; 74% in the assay with HCT-116 colon; 93.1% in the assay on HCC-2998 colon; 94.1% in the assay on KM12 colon.
As for `Cc1cc(O)c(C2=NN(c3ccc(S(N)(=O)=O)cc3)C(c3ccc(N(C)C)cc3)C2)c(C)c1Cl` (stereo not drawn), the growth was 25.5% in the assay on SR leukemia; -22.2% (active) in the assay with RPMI-8226 leukemia; 75.2% with OVCAR-8 ovarian; 96.8% in the assay with OVCAR-5 ovarian; 58.8% in the assay on OVCAR-4 ovarian; 106% in the assay with SK-OV-3 ovarian. The growth was 34.1% in the assay with IGROV1 ovarian; 80.3% with OVCAR-3 ovarian; 82.5% in the assay on HS 578T breast; 85.6% in the assay with NCI/ADR-RES ovarian; 37% in the assay with T-47D breast; 95.7% with BT-549 breast. In addition, the growth in the assay on MDA-MB-435 melanoma is 69.3%; in the assay with SW-620 colon, 72.2%; in the assay with MCF7 breast, 37.2%; with HCT-116 colon, 41.1%; with KM12 colon, 62.4%.
Regarding `O=S(=O)(NC1c2ccccc2Oc2ccccc21)c1cc(Cl)ccc1Cl`, the growth in the assay with SR leukemia is 66.8%; in the assay on RPMI-8226 leukemia, 96.7%; in the assay on OVCAR-8 ovarian, 93.5%; in the assay on OVCAR-5 ovarian it was 109%; in the assay on OVCAR-4 ovarian, 80.9%; in the assay on SK-OV-3 ovarian, 98.1%. In addition, the growth was 95.5% in the assay on IGROV1 ovarian; 98.7% in the assay on OVCAR-3 ovarian; 102% in the assay with HS 578T breast; 93.5% in the assay on NCI/ADR-RES ovarian; 74.1% in the assay with T-47D breast; 91.1% in the assay with BT-549 breast. The growth was 105% with MDA-MB-435 melanoma; 87.5% in the assay on SW-620 colon; 91.9% in the assay with MCF7 breast; 90.4% in the assay with HCT-116 colon; 102% in the assay with KM12 colon.
